# About 83,000 compounds went through this panel and 20% of them were active in at least one assay; those are over-represented in the sample as a whole.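 Interpretation: 100, growth as untreated; towards 0, rising growth inhibition; 0, no net growth; 0 to -100, cell death. Compounds scoring below 10 were considered active.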 Unmarked numbers belong to inactive results. Calls of active or inactive are those of the source.
# Test system: T-47D breast
# Experiment: NCI-60 one-dose screen, 48 h (100 = growth as untreated, 0 = no growth, -100 = all killed)
# Details: 10 µM unless noted
row,SMILES,growth
1,CCN(CC)C(=O)O/N=C(/C)c1ccccc1,110%
2,C=C1C(=O)O[C@H]2[C@H]1CC/C(COC(=O)NCc1ccc(Cn3c(=O)sn(CCCl)c3=O)cc1)=C\CC[C@@]1(C)O[C@@H]21,3.07% (active)
3,COc1ccc2c(c1)sc1nc(-c3ccccc3)c(-c3cccc4ccccc34)n12,60.5%
4,c1ccc(-c2nnn(-c3ccccc3)n2)cc1,108%
5,CC(C)N(C(=S)SSC(=S)N(C(C)C)C(C)C)C(C)C,86.8%
6,Cc1ccc2c(C)c3c(ccc4ccccc43)c[n+]2c1,-8.02% (active)
7,O=C(N/N=C/c1ccc([N+](=O)[O-])cc1)c1ccccc1Nc1ccnc(C(F)(F)F)c1,47.2%
8,CC(C)CC1NC(=O)C(CC(C)C)N(CO)C1=O (stereo not given),96.5%
9,Cc1ccccc1C1CC(=O)c2ccccc2C1C (stereo not given),107%
10,O=C1/C(=C/N2N=C(c3ccc(Cl)cc3)CC2c2ccccc2O)SC(=S)N1c1cccc(C(F)(F)F)c1 (stereo not given),27.4%
11,CN(C)CC(=O)c1ccc2cc(Br)c3ccccc3c2c1,37.1%
12,CCN(C(=O)CCl)C(C)(C)C(SSSC(c1ccc(Cl)cc1)C(C)(C)N(CC)C(=O)CCl)c1ccc(Cl)cc1 (stereo not given),87.1%
13,COc1ccc(NC(=O)Cn2c(=O)sc3c(-c4ccc(Cl)cc4)cc(-c4ccc(Cl)cc4)nc32)cc1,79.9%
14,COc1cccc(/C=N\Nc2ccc([N+](=O)[O-])cn2)c1O,30.1%
15,CCCC(CCC)(C(N)=O)C(=O)O,111%

# Source: PubChem BioAssay (NCI)
